Measured values published in PubChem BioAssay AID1159580 (chemical genetic matrix, 2015).
In all, about 5,500 compounds went through this assay and about 2,000 (36%) were called active. Not shown: some 18% with an inconclusive outcome. Some of the results follow. A number with no mark means an inactive call. Cut-off read from the data, not from the text of the source: active = normalized growth mostly below about 0.91 (no sharp cut-off); inconclusive = no clear call, values can overlap the other calls; inactive = mostly above about 0.92.

Assay: chemical genetic growth profiling, strain panel (AID 1159580);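 note: tested at 20 µM; growth read once vehicle control cultures reached saturation at 30 °C; 1 = growth at the plate median or of vehicle wells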
Conditions: S. cerevisiae deletion strains, growth OD

COc1cc2c(cc1OC)[C@@H]1C(=O)c3ccc(O)c(CC=C(C)C)c3O[C@@H]1CO2
normalized growth (locus YAL021C, strain ccr4, stronger effect = lower value): 1.12 [resistant] (active) | normalized growth (locus YAL026C, strain drs2, stronger effect = lower value): 1.01 | normalized growth (locus YAL030W, strain snc1, stronger effect = lower value): 1.03 | normalized growth (locus YBL061C, strain skt5, stronger effect = lower value): 0.958 | normalized growth (locus YBR009C, strain hhf1, stronger effect = lower value): 1.03 | normalized growth (locus YBR021W, strain FUR4, stronger effect = lower value): 0.989 | normalized growth (locus YBR023C, strain chs3, stronger effect = lower value): 0.987 | normalized growth (locus YBR171W, strain sec66, stronger effect = lower value): 0.998 | normalized growth (locus YBR229C, strain ROT2, stronger effect = lower value): 0.986 | normalized growth (locus YBR231C, strain swc5, stronger effect = lower value): 1.01 | normalized growth (locus YBR279W, strain paf1, stronger effect = lower value): 1.12 [resistant] (active) | normalized growth (locus YCL011C, strain gbp2, stronger effect = lower value): 1.06 | normalized growth (locus YCL016C, strain dcc1, stronger effect = lower value): 0.965 | normalized growth (locus YCL029C, strain bik1, stronger effect = lower value): 0.984 | normalized growth (locus YCL061C, strain MRC1, stronger effect = lower value): 0.985 | normalized growth (locus YCL069W, strain vba3, stronger effect = lower value): 1 | normalized growth (locus YCR088W, strain abp1, stronger effect = lower value): 1 | normalized growth (locus YDL005C, strain med2, stronger effect = lower value): 1.05 | normalized growth (locus YDL035C, strain GPR1, stronger effect = lower value): 1.02 | normalized growth (locus YDL040C, strain nat1, stronger effect = lower value): 0.975 | normalized growth (locus YDL074C, strain BRE1, stronger effect = lower value): 0.961 | normalized growth (locus YDL101C, strain DUN1, stronger effect = lower value): 0.969 | normalized growth (locus YDL134C, strain PPH21, stronger effect = lower value): 0.967 | normalized growth (locus YDL185W, strain tfp1, stronger effect = lower value): 0.974 | normalized growth (locus YDL192W, strain arf1, stronger effect = lower value): 1.03 | normalized growth (locus YDR001C, strain nth1, stronger effect = lower value): 1.01 | normalized growth (locus YDR069C, strain doa4, stronger effect = lower value): 1.08 | normalized growth (locus YDR101C, strain arx1, stronger effect = lower value): 1.05 | normalized growth (locus YDR137W, strain rgp1, stronger effect = lower value): 1.02 | normalized growth (locus YDR159W, strain sac3, stronger effect = lower value): 1.07 | normalized growth (locus YDR162C, strain NBP2, stronger effect = lower value): 0.978 | normalized growth (locus YDR195W, strain ref2): 0.963 | normalized growth (locus YDR297W, strain sur2, stronger effect = lower value): 1.05 | normalized growth (locus YDR318W, strain mcm21, stronger effect = lower value): 1.01 | normalized growth (locus YDR334W, strain swr1, stronger effect = lower value): 1 | normalized growth (locus YDR335W, strain msn5, stronger effect = lower value): 1.02 | normalized growth (locus YDR388W, stronger effect = lower value): 0.982 | normalized growth (locus YDR392W, strain spt3, stronger effect = lower value): 0.91 | normalized growth (locus YDR502C, strain sam2, stronger effect = lower value): 0.971 | normalized growth (locus YEL003W, strain gim4, stronger effect = lower value): 1.03 | normalized growth (locus YEL037C, strain rad23, stronger effect = lower value): 1.03 | normalized growth (locus YEL061C, strain CIN8 (second series), stronger effect = lower value): 1.06 | normalized growth (locus YEL061C, strain CIN8, stronger effect = lower value): 0.992 | normalized growth (locus YER015W, strain faa2, stronger effect = lower value): 1.01 | normalized growth (locus YER016W, strain bim1, stronger effect = lower value): 1.07 | normalized growth (locus YER110C, stronger effect = lower value): 0.966 | normalized growth (locus YER111C, strain swi4, stronger effect = lower value): 1.02 | normalized growth (locus YER155C, strain BEM2 (second series), stronger effect = lower value): 0.979 | normalized growth (locus YER155C, strain BEM2, stronger effect = lower value): 0.982 | normalized growth (locus YER167W, strain BCK2, stronger effect = lower value): 0.998 | normalized growth (locus YFR010W, strain ubp6, stronger effect = lower value): 1.01 | normalized growth (locus YGL078C, strain dbp3, stronger effect = lower value): 1.02 | normalized growth (locus YGL086W, strain mad1, stronger effect = lower value): 1.02 | normalized growth (locus YGL167C, strain pmr1, stronger effect = lower value): 0.988 | normalized growth (locus YGL173C, strain kem1, stronger effect = lower value): 1.01 | normalized growth (locus YGL227W, strain vid30, stronger effect = lower value): 0.997 | normalized growth (locus YGL240W, strain doc1, stronger effect = lower value): 1.03 | normalized growth (locus YGL248W, strain PDE1, stronger effect = lower value): 0.932 | normalized growth (locus YGL253W, strain hxk2, stronger effect = lower value): 1.02 | normalized growth (locus YGR078C, strain PAC10, stronger effect = lower value): 0.975 | normalized growth (locus YGR135W, strain pre9, stronger effect = lower value): 0.952 | normalized growth (locus YGR229C, strain SMI1, stronger effect = lower value): 1.19 | normalized growth (locus YGR252W, strain gcn5, stronger effect = lower value): 0.999 | normalized growth (locus YHR013C, strain ard1, stronger effect = lower value): 1.02 | normalized growth (locus YHR027C, strain rpn1, stronger effect = lower value): 1.03 | normalized growth (locus YHR030C, strain SLT2, stronger effect = lower value): 0.994 | normalized growth (locus YHR079C, strain IRE1 (second series), stronger effect = lower value): 1 | normalized growth (locus YHR094C, strain hxt1, stronger effect = lower value): 0.988 | normalized growth (locus YHR129C, strain ARP1, stronger effect = lower value): 0.984 | normalized growth (locus YHR142W, strain chs7, stronger effect = lower value): 1.02 | normalized growth (locus YHR200W, strain rpn10, stronger effect = lower value): 1 | normalized growth (locus YIL066C, strain RNR3, stronger effect = lower value): 0.981 | normalized growth (locus YIL073C, strain SPO22, stronger effect = lower value): 0.913 | normalized growth (locus YIL125W, strain kgd1, stronger effect = lower value): 0.994 | normalized growth (locus YIR030C, strain dcg1, stronger effect = lower value): 0.981 | normalized growth (locus YJL092W, strain hpr5, stronger effect = lower value): 1 | normalized growth (locus YJL095W, strain BCK1 (second series), stronger effect = lower value): 1.02 | normalized growth (locus YJL095W, strain BCK1, stronger effect = lower value): 0.953 | normalized growth (locus YJL115W, strain asf1, stronger effect = lower value): 1.06 | normalized growth (locus YJL129C, strain trk1, stronger effect = lower value): 1.17 [resistant] (active) | normalized growth (locus YJL134W, strain LCB3, stronger effect = lower value): 0.978 | normalized growth (locus YJL154C, strain vps35, stronger effect = lower value): 1.01 | normalized growth (locus YJL164C, strain tpk1, stronger effect = lower value): 1.02 | normalized growth (locus YJL166W, strain qcr8, stronger effect = lower value): 1.06 | normalized growth (locus YJL168C, strain set2, stronger effect = lower value): 0.979 | normalized growth (locus YJL187C, strain SWE1 (second series), stronger effect = lower value): 0.951 | normalized growth (locus YJL187C, strain SWE1, stronger effect = lower value): 1.1 [resistant] (active) | normalized growth (locus YJR043C, strain POL32, stronger effect = lower value): 1.05 | normalized growth (locus YKL009W, strain mrt4, stronger effect = lower value): 0.93 | normalized growth (locus YKL068W, stronger effect = lower value): 0.969 | normalized growth (locus YKL085W, strain MDH1 (second series), stronger effect = lower value): 0.963 | normalized growth (locus YKL085W, strain MDH1, stronger effect = lower value): 0.963 | normalized growth (locus YKL160W, strain elf1, stronger effect = lower value): 1.02 | normalized growth (locus YKR001C, strain vps1, stronger effect = lower value): 1.02 | normalized growth (locus YKR026C, strain gcn3, stronger effect = lower value): 1 | normalized growth (locus YKR091W, strain srl3, stronger effect = lower value): 1.03 | normalized growth (locus YLL001W, strain dnm1, stronger effect = lower value): 1 | normalized growth (locus YLL026W, stronger effect = lower value): 1.03 | normalized growth (locus YLL041C, strain sdh2, stronger effect = lower value): 1.09 [resistant] (active) | normalized growth (locus YLR027C, strain aat2, stronger effect = lower value): 1.07 | normalized growth (locus YLR039C, strain RIC1, stronger effect = lower value): 0.925 | normalized growth (locus YLR058C, strain SHM2, stronger effect = lower value): 0.98 | normalized growth (locus YLR102C, strain apc9, stronger effect = lower value): 0.991 | normalized growth (locus YLR221C, strain rsa3, stronger effect = lower value): 1.04 | normalized growth (locus YLR258W, strain gsy2, stronger effect = lower value): 1.06 | normalized growth (locus YLR262C, strain YPT6 (second series), stronger effect = lower value): 0.97 | normalized growth (locus YLR262C, strain YPT6, stronger effect = lower value): 0.906 | normalized growth (locus YLR268W, strain sec22, stronger effect = lower value): 1.02 | normalized growth (locus YLR320W, strain mms22, stronger effect = lower value): 0.961 | normalized growth (locus YLR330W, strain CHS5, stronger effect = lower value): 0.99 | normalized growth (locus YLR342W, strain FKS1 (second series), stronger effect = lower value): 1.06 | normalized growth (locus YLR342W, strain FKS1, stronger effect = lower value): 1.02 | normalized growth (locus YLR357W, strain rsc2, stronger effect = lower value): 1.05 | normalized growth (locus YLR370C, strain arc18, stronger effect = lower value): 1 | normalized growth (locus YLR371W, strain rom2, stronger effect = lower value): 1.02 | normalized growth (locus YLR384C, strain iki3, stronger effect = lower value): 0.971 | normalized growth (locus YLR418C, strain cdc73, stronger effect = lower value): 1 | normalized growth (locus YML016C, strain PPZ1, stronger effect = lower value): 1 | normalized growth (locus YML032C, strain rad52, stronger effect = lower value): 1.01 | normalized growth (locus YML120C, strain ndi1, stronger effect = lower value): 0.976 | normalized growth (locus YML124C, strain tub3, stronger effect = lower value): 0.989 | normalized growth (locus YMR058W, strain fet3, stronger effect = lower value): 1 | normalized growth (locus YMR078C, strain ctf18, stronger effect = lower value): 1.01 | normalized growth (locus YMR125W, strain sto1, stronger effect = lower value): 1.01 | normalized growth (locus YMR129W, stronger effect = lower value): 1.01 | normalized growth (locus YMR205C, strain PFK2, stronger effect = lower value): 1.02 | normalized growth (locus YMR223W, strain ubp8, stronger effect = lower value): 0.995 | normalized growth (locus YMR231W, strain pep5, stronger effect = lower value): 0.959 | normalized growth (locus YMR307W, strain GAS1, stronger effect = lower value): 1.1 | normalized growth (locus YNL067W, strain RPL9B, stronger effect = lower value): 0.958 | normalized growth (locus YNL071W, strain lat1, stronger effect = lower value): 1.02 | normalized growth (locus YNL128W, strain TEP1, stronger effect = lower value): 0.966 | normalized growth (locus YNL209W, strain ssb2, stronger effect = lower value): 1.05 | normalized growth (locus YNL233W, strain BNI4, stronger effect = lower value): 0.947 | normalized growth (locus YNL248C, strain rpa49, stronger effect = lower value): 1.01 | normalized growth (locus YNL250W, strain rad50, stronger effect = lower value): 0.923 | normalized growth (locus YNL271C, strain bni1, stronger effect = lower value): 1 | normalized growth (locus YNL298W, strain CLA4, stronger effect = lower value): 0.959 | normalized growth (locus YNL307C, strain MCK1, stronger effect = lower value): 0.967 | normalized growth (locus YNL322C, strain KRE1 (second series), stronger effect = lower value): 1.04 | normalized growth (locus YNL322C, strain KRE1, stronger effect = lower value): 0.985 | normalized growth (locus YNR049C, strain mso1, stronger effect = lower value): 0.999 | normalized growth (locus YNR052C, strain pop2, stronger effect = lower value): 0.986 | normalized growth (locus YOL012C, strain htz1): 0.715 | normalized growth (locus YOL147C, strain pex11, stronger effect = lower value): 0.987 | normalized growth (locus YOR001W, strain rrp6, stronger effect = lower value): 1.05 | normalized growth (locus YOR061W, strain CKA2, stronger effect = lower value): 0.99 | normalized growth (locus YOR069W, strain VPS5, stronger effect = lower value): 0.98 | normalized growth (locus YOR070C, strain gyp1, stronger effect = lower value): 1.02 | normalized growth (locus YOR080W, strain dia2, stronger effect = lower value): 1.07 | normalized growth (locus YOR083W, strain WHI5, stronger effect = lower value): 1 | normalized growth (locus YOR106W, strain vam3, stronger effect = lower value): 1.13 [resistant] (active) | normalized growth (locus YOR136W, strain idh2, stronger effect = lower value): 0.98 | normalized growth (locus YOR144C, strain elg1, stronger effect = lower value): 0.993 | normalized growth (locus YOR184W, strain ser1, stronger effect = lower value): 1.08 | normalized growth (locus YOR265W, strain rbl2, stronger effect = lower value): 1 | normalized growth (locus YOR270C, strain vph1, stronger effect = lower value): 0.971 | normalized growth (locus YOR290C, strain snf2, stronger effect = lower value): 1.01 | normalized growth (locus YOR316C, strain cot1, stronger effect = lower value): 0.966 | normalized growth (locus YPL051W, strain arl3, stronger effect = lower value): 1 | normalized growth (locus YPL055C, strain LGE1, stronger effect = lower value): 1.01 | normalized growth (locus YPL078C, strain atp4, stronger effect = lower value): 1.01 | normalized growth (locus YPL106C, strain sse1, stronger effect = lower value): 1.11 | normalized growth (locus YPL240C, strain hsp82, stronger effect = lower value): 1.11 [resistant] (active) | normalized growth (locus YPR119W, strain clb2, stronger effect = lower value): 0.986 | normalized growth (locus YPR141C, strain kar3, stronger effect = lower value): 1.01 | normalized growth (locus YPR163C, strain tif3, stronger effect = lower value): 1.01 | normalized growth (locus YPR167C, strain met16, stronger effect = lower value): 0.987 | normalized growth (strain wtn01, stronger effect = lower value): 1.04
